Results: ChEMBL document CHEMBL3988442, “University of Dundee, Small-Polar-MMV Screening Library” (2021)
For some assays here: Results with a measured potency or affinity are listed apart.

What was measured:
Parameters in all cases: scale not given: direction of the effect not stated beside the values
[1] = biological target: Protein translocase subunit SecA (Escherichia coli (strain K12)) (UniProt P10408); assay: Assay to Identify E. coli SecA ATPase Inhibitors; assay type: functional; conditions: 30 µM
Protein translocase subunit SecA (Escherichia coli (strain K12)), sequence (P10408 whole entry): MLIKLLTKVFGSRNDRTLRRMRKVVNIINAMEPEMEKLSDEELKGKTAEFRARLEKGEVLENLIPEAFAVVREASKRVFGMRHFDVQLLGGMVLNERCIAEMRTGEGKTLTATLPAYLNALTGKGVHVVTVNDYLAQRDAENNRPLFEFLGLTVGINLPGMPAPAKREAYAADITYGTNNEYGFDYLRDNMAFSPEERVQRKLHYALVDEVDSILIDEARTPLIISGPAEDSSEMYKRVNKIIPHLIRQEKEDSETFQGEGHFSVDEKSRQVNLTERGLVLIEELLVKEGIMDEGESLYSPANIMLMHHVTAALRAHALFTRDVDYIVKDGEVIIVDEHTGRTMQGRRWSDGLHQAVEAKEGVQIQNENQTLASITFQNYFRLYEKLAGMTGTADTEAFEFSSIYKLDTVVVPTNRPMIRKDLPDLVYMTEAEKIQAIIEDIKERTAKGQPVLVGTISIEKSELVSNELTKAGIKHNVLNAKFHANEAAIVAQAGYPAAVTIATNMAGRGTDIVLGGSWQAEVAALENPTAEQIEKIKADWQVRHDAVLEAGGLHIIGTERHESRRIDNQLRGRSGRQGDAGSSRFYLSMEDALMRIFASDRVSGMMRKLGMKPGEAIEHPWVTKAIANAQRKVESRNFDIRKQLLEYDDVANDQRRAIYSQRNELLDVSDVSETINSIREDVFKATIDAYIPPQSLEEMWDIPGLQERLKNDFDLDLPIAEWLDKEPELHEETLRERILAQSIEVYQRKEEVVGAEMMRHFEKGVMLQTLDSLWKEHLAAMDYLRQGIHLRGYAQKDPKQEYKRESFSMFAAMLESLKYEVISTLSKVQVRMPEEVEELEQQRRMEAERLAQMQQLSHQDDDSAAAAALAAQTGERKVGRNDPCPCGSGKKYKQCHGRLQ

[2] = biological target: T1, Ubiquitin-activating enzyme e1, putative (Leishmania donovani (strain BPK282A1)) (UniProt E9BSI1); assay: Leishmania donovani Ubiquitin Activating Enzyme (LdE1); assay type: functional; conditions: 30 µM
T1 sequence (whole entry): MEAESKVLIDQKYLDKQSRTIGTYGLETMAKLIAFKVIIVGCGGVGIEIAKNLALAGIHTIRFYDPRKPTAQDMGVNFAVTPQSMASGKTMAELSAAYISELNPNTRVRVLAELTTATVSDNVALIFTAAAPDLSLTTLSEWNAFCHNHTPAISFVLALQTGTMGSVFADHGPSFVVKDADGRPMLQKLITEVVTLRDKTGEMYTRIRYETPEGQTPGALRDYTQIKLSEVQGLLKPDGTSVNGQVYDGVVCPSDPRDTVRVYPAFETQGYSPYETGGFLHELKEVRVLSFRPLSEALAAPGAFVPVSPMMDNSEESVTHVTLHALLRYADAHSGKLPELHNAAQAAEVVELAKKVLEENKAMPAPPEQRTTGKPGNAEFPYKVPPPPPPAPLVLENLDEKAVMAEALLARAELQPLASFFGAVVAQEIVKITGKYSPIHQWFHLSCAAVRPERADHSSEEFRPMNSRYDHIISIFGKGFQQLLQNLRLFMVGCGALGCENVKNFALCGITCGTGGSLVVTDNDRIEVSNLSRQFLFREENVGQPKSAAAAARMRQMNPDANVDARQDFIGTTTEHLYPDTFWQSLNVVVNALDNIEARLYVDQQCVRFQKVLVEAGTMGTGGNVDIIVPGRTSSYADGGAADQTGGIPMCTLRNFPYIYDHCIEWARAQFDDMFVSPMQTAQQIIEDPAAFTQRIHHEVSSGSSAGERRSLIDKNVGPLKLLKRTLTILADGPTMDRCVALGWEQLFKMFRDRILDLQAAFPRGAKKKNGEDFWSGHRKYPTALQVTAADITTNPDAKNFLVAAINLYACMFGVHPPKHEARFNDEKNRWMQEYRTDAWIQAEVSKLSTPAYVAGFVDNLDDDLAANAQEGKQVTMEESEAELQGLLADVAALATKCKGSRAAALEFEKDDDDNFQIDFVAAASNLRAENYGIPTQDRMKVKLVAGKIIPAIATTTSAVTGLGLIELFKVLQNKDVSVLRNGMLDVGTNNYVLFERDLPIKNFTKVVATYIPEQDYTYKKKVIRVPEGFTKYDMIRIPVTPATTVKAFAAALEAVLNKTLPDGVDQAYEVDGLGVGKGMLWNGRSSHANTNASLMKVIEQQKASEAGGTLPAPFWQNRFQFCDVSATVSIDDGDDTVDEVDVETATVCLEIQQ

[3] = biological target: AMP-activated protein kinase, AMPK (Homo sapiens) (UniProt P54646+O43741+P54619+Q9UGJ0+Q9Y478+Q13131+Q9UGI9); assay: AMP-dependent Kinase enzyme assay. An in vitro enzyme assay that detects ADP turnover that is directly proportional to AMPK activity. This uses naive AMPK that is activated during the assay with MK-8722; assay type: functional; conditions: 30 µM
[4] = biological target: Sialic acid-binding Ig-like lectin 9 (Homo sapiens) (UniProt Q9Y336); assay: Hs-Siglec9 ALPHAscreen SOP 20170721; conditions: 10 µM
Sialic acid-binding Ig-like lectin 9 (Homo sapiens), sequence (Q9Y336 whole entry): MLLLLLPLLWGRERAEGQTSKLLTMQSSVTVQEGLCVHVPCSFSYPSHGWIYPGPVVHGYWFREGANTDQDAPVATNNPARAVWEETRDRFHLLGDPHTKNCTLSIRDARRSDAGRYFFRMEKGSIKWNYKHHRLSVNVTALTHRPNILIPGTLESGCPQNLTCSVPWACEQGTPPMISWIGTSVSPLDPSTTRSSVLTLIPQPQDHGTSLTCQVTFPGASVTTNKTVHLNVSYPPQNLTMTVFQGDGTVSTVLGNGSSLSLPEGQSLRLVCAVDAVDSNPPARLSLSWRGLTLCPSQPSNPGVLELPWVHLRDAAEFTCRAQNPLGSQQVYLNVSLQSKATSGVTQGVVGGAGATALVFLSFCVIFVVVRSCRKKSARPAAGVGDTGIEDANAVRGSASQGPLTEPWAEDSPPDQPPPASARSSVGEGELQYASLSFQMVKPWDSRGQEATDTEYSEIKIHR

[5] = tested on: Trypanosoma cruzi; assay: Trypanosoma cruzi phosphomannomutase and mannose-1-phosphate guanylyltransferase assay; assay type: functional; conditions: 10 µM
[6] = biological target: T2, Arginase-2, mitochondrial (Homo sapiens) (UniProt P78540); assay: in vitro enzyme assay to detect the production of urea directly proportional to the activity of Arginase II; assay type: functional; conditions: 33.3 µM; further: in the data most compounds retested in dose-response had high values
T2 sequence (whole entry): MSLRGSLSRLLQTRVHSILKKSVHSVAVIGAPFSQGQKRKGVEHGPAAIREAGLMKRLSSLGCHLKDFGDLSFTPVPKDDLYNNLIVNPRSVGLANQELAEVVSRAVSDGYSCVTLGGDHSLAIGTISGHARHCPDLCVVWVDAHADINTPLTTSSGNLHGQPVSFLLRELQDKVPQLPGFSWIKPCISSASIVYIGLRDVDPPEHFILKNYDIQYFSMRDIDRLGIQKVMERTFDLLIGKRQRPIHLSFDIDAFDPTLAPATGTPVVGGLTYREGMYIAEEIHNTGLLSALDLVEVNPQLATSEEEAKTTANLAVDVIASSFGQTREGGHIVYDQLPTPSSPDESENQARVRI

[7] = biological target: T3, Proteasome subunit beta (Trypanosoma cruzi) (UniProt O96673); assay: Trypanosoma cruzi proteasome chymotrypsin-like activity (TcProtChymo) assay.; further: in the data most compounds retested in dose-response had high values; assay type: functional; conditions: 9.37 µM
T3 sequence (whole entry): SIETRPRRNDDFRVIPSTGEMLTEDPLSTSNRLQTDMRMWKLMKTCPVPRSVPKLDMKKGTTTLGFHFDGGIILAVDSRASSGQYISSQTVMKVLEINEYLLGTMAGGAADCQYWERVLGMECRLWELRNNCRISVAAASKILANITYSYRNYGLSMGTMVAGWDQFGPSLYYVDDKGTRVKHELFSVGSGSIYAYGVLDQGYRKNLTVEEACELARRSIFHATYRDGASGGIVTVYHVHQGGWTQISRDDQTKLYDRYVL

[8] = species on record: Homo sapiens; assay: To identify inhibition of the IFN signalling (Jak-Stat) pathway via expression of an eGFP reporter gene under the control of an IFN-stimulated response element (ISRE) containing MxA promoter.; assay type: functional; conditions: 30 µM
[9] = biological target: T4, Tyrosyl-tRNA synthetase, putative (Trypanosoma cruzi (strain CL Brener)) (UniProt Q4DSP6); assay: Trypanosoma cruzi tyrosyl tRNA synthetase (TcYRS) _High Tyrosine SOP; assay type: functional; conditions: 30 µM; further: in the data most compounds retested in dose-response had high values
T4 sequence (whole entry): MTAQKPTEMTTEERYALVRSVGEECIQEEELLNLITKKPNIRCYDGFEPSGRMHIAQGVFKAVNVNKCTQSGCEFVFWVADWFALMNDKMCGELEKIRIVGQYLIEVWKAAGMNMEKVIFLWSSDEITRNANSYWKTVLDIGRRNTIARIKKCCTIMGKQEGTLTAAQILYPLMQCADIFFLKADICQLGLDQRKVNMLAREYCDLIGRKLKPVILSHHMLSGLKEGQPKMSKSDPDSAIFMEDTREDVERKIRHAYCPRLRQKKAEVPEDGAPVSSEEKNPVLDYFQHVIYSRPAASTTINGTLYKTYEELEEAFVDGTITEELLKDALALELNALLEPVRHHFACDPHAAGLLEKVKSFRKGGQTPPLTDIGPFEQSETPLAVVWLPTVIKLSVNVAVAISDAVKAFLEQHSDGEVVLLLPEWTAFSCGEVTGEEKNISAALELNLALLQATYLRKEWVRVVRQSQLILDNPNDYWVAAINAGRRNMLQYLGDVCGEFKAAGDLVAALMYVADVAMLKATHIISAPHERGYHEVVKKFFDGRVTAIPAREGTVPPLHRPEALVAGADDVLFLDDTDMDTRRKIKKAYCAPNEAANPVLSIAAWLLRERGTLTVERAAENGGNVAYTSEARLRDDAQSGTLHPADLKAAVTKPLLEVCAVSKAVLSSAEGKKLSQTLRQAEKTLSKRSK

[10] = biological target: T4, Tyrosyl-tRNA synthetase, putative (Trypanosoma cruzi (strain CL Brener)); assay: Trypanosoma cruzi tyrosyl tRNA synthetase (TcYRS) SOP; assay type: functional; conditions: 30 µM
[11] = biological target: Chromo domain-containing protein 1 (Saccharomyces cerevisiae (strain ATCC 204508 / S288c) (Baker's yeast)) (UniProt P32657); assay: ScCHD-1 Enzyme Inhibition Assay; assay type: functional; conditions: 30 µM; further: in the data most compounds retested in dose-response had high values
Chromo domain-containing protein 1 (Saccharomyces cerevisiae (strain ATCC 204508 / S288c) (Baker's yeast)), sequence (P32657 whole entry, the tested form may be a part): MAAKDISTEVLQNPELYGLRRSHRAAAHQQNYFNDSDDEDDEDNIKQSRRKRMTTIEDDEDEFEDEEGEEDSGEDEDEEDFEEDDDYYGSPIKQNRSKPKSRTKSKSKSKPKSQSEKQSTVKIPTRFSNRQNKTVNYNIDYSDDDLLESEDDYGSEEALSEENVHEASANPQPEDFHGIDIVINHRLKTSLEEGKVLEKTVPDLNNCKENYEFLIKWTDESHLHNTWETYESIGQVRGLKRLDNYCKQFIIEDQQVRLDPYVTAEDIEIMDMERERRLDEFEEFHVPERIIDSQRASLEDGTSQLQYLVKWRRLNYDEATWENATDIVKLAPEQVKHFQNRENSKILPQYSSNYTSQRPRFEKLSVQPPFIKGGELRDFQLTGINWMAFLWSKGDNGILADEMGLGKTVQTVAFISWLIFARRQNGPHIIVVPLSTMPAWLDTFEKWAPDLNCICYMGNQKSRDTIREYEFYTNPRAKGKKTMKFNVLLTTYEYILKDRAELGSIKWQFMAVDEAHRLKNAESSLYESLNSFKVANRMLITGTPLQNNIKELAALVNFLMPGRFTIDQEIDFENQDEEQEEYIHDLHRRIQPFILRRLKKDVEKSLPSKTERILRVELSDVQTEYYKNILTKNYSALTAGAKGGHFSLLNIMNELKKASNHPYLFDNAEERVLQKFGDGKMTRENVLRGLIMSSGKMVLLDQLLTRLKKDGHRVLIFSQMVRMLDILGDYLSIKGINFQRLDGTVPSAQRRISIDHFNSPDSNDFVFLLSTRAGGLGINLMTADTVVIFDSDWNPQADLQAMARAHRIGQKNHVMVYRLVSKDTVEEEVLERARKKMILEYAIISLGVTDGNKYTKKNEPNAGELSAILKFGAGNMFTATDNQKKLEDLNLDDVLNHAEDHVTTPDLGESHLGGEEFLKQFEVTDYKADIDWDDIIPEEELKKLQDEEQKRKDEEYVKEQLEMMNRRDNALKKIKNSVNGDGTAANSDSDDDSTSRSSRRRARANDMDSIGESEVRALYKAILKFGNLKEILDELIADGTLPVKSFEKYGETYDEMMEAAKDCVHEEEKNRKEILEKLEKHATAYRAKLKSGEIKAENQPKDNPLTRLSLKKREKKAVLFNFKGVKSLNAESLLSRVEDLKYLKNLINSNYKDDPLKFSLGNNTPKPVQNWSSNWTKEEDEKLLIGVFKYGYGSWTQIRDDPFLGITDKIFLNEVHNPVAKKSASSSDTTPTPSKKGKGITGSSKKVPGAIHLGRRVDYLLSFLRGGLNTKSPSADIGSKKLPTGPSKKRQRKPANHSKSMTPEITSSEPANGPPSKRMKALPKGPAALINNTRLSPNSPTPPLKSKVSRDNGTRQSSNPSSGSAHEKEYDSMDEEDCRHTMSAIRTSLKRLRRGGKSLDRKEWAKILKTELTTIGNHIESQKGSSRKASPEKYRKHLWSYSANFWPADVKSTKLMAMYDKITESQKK

Row | Compound | Percent Effect [1] [%] | Percent Effect [2] [%] | Percent Effect [3] [%] | Percent Effect [4] [%] | Percent Effect [5] [%] | Percent Effect [6] [%] | Percent Effect [7] [%] | Percent Effect [8] [%] | Percent Effect [9] [%] | Percent Effect [10] [%] | Percent Effect [11] [%]
1 | O=C(Nc1nncs1)NC1CCOc2ccccc21 (configuration not stated) | -3.81 | 2.74 | 5.12 | -2.09 | -6.55 | -0.399 | 9.85 | 17 | 2.08 | 13.6 | -8.1
2 | Cn1cc(CN2CCCn3cnc(CN4CCCC4=O)c3C2)cn1 | -2.78 | -2.67 | 4.3 | 32.8 | -1.74 | -23.5 | 3.76 | -13.1 | 1.04 | 2.5 | -4.19
3 | Cc1ccc(CNC(=O)NCc2cccnc2N(C)C)s1 | -4.97 | 15.6 | 7.34 | 4.07 | -4.68 | -3.2 | 1.35 | 19.1 | 8.74 | 12.2 | -5.69
4 | Cc1nn(C)c(C)c1C1CCCN1Cc1cccc(C(=O)N(C)C)c1 (configuration not stated) | -2.08 | 7.59 | -8.35 | 3.65 | 4.06 | 0.76 | 2.54 | -16.6 | 4.43 | 8.86 | 0.0198
5 | CCN(C(=O)COC)C(c1cccnc1)c1cc(C)cc(C)c1 (configuration not stated) | 0.0465 | 2.74 | 4.88 | 27.6 | -11.3 | 1.6 | 12.9 | 22.9 | -2.08 | -8.64 | -2.33
6 | O=C(NCCNc1ncccn1)C1CCN(C(=O)C2CC2)CC1 | -2.16 | 13.5 | 5.28 | -1.97 | -4.55 | 5.36 | 0.718 | 13.2 | 6.93 | 13.4 | 3.86
7 | O=C([C@H]1C[C@H]2OCC[C@H]2N(CCc2ccccc2)C1)N1CCCCO1 | -4.49 | 5.41 | 7.77 | -1.67 | -0.0978 | 3.5 | 11.4 | -14.2 | 5.41 | 15.4 | 6.02
8 | CCC(=O)N1CCCC(c2cc(Nc3ncccn3)nc(C)n2)C1 (configuration not stated) | -3.27 | 1.35 | 13.2 | -0.199 | -1.58 | -5.8 | 10.6 | -1.71 | 6.45 | 11.7 | -6.06
9 | O=C(CN1CCOC(Cn2cccn2)C1)Nc1nncs1 (configuration not stated) | -7.55 | 10.4 | -7.65 | -17.4 | 10.3 | -4 | 11.2 | 13.3 | 9.52 | 18.8 | -22.6
10 | O=C(CN1CC(n2cccn2)C1)NCCCc1ccccc1 | 0.869 | -13.5 | 10.2 | 12.8 | 6.41 | 1.29 | -0.179 | -9.65 | 1.98 | 11 | 1.45
11 | Cn1ccc(C(=O)N2CCN(c3ncccn3)CC2)cc1=O | -7.23 | 5.41 | 33.6 | 9.56 | -3.49 | -2 | 6.13 | 4.12 | 3.45 | 11.1 | -2.92
12 | Cc1cnn(C2CCCN(C(=O)c3cnc4ccccc4n3)C2)c1 (configuration not stated) | -3.93 | 5.41 | -4.84 | 2.3 | 1.04 | -1.6 | 1.62 | 13 | 4.43 | 13.6 | -3.95
13 | O=C(c1ccc[nH]1)N1C[C@H]2CC[C@@H]1CN(c1ncccn1)C2 | -5.19 | 5.2 | 7.19 | 11.1 | 2.26 | -9.65 | 6.49 | -14.3 | 6.45 | 13.6 | -0.0272
14 | Cn1nc(CNC(=O)c2ccc(Cl)cc2)c2c1CCOC2 | -1.53 | 2.6 | 6.72 | 8.57 | 0.0986 | -3.23 | 1.22 | 5.87 | 4.23 | 6.41 | -3.86
15 | COCc1nc2cc(NCc3ccncc3)ccc2o1 | 6.12 | 54 | -108 | -0.763 | -1.76 | 9.58 | 13.4 | -8.66 | 4.95 | -1.22 | 2.52
16 | NC(=O)c1cccc(CC2CCN(C(=O)CO)C2)c1 (configuration not stated) | -1.68 | 19.2 | 10.3 | 10.6 | 3.33 | -0.909 | 15.4 | 2.47 | 4.3 | 17.5 | -3.86
17 | CC(C)N1CCOCC2(CN(Cc3nccs3)CCO2)C1 (configuration not stated) | -5.04 | 20.8 | -4.7 | -3.15 | 2.66 | 0.645 | 16.7 | 3.46 | 9.52 | 14.1 | -7.32
18 | Fc1cccc(-c2nc(CN3CCCCC3Cn3cncn3)co2)c1 (configuration not stated) | -2.29 | 7.59 | 1.61 | 1.08 | 7.65 | 1.52 | 1.72 | -27.5 | 3.45 | 13.9 | -6.86
19 | Cc1nsc(NC(=O)N2CCC(C(C)(C)O)CC2)n1 | 1.56 | 5.41 | -3.48 | -1.81 | -8.11 | 1.74 | 14.2 | 5.12 | 1.07 | 6.17 | -3.72
20 | CN(Cc1cccc(F)c1)C(=O)CN1CCCCC1Cn1cncn1 (configuration not stated) | -1.08 | -2.6 | -0.897 | 5.97 | 1.08 | -4.14 | 9.32 | -1.75 | 4.3 | -1.24 | -0.771
21 | CC(C)CN1C(=O)C2(CCN(Cc3nccs3)C2)c2ccccc21 (configuration not stated) | -1.96 | 5.41 | -2.39 | 1.8 | -5.08 | 5 | 16.1 | 37.2 | 3.96 | 3.66 | -5.7
22 | Cn1ccnc1CNC(=O)N1CCCC(Cc2nccn2C)C1 (configuration not stated) | -8.83 | -2.7 | 9.59 | -1.15 | -3.71 | -0.833 | 2.28 | -4.83 | 10.9 | 1.22 | 1.72
